Assay [1] deals with Zika virus NS2B-NS3 protease (linked construct). Nature of the assay: Primary screen NINDS Rhodamine qHTS for Zika virus inhibitors (AID 1347160). Also: potency is read from the fitted curve at half-maximal effect; nearly all actives have a fitted effect of over 55% in size. In outline:
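Percent inhibition, normalized to uninhibited and enzyme-free controls, is fitted to a 4-parameter Hill equation. Fluorescence change comes from a 15-min cleavage of 1.5 microM bis-peptide Rhodamine110 substrate by 25 nM linked NS2B-NS3 at room temperature.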
For orientation: In qHTS, concentration-response curves come from the screen itself.

Assay [2] is described as follows: HPAF-II Cancer Cell Toxicity qHTS against the NCATS CANVASS Library (AID 1347346). Also: series mostly up to about 38 µM; nearly all actives have a fitted effect of over 55% in size. The gist of the method: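 Luminescence from CellTiter-Glo, added after 72 h compound exposure and a 15 min room-temperature incubation, served as the viability readout. HPAF-II cells (1000/well) received an 11-point concentration series.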
Assay [3] can be described thus: UWB1.289 Cancer Cell Toxicity qHTS against the NCATS CANVASS Library (AID 1347347). Also: series mostly up to about 38 µM; nearly all actives have a fitted effect of over 60% in size. In outline:
(§1)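 1000 cells/well seeded and rested 4 h at 37 °C before pin transfer of compounds in an 11-pnt series. Exposure 72 h at 37 °C/5% CO2; viability by CellTiter-Glo luminescence after 15 min at room temperature.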

Assay [4] in a line: OV-SAHO Cancer Cell Toxicity qHTS against the NCATS CANVASS Library (AID 1347348). Also: series mostly up to about 38 µM; nearly all actives have a fitted effect of over 55% in size. The gist of the method:
as §1

Assay [5] is described as follows: Panc-1005 Cancer Cell Toxicity qHTS against the NCATS CANVASS Library (AID 1347349). Also: series mostly up to about 38 µM; nearly all actives have a fitted effect of over 60% in size. In outline: as §1
Assay [6] is described as follows: SW1088 Cancer Cell Toxicity qHTS against the NCATS CANVASS Library (AID 1347350). Also: series mostly up to about 38 µM; nearly all actives have a fitted effect of over 75% in size. In outline:
as §1

The nature of assay [7]: U-118MG Cancer Cell Toxicity qHTS against the NCATS CANVASS Library (AID 1347351). Also: series mostly up to about 38 µM. In outline:
as §1

Assay [8] in a line: COV-362 Cancer Cell Toxicity qHTS against the NCATS CANVASS Library (AID 1347352). Also: series mostly up to about 38 µM. The gist of the method:
(§2)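 Luminescent ATP read-out (CellTiter-Glo, 15min at room temperature) measures survival after cells face an 11-point compound series for 72 hours at 37 degrees C/5% CO2.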

Assay [9] can be described thus: A2780 Cisplatin Sensitive Ovarian Cancer Cell Toxicity qHTS against the NCATS CANVASS Library (AID 1347353). Also: nearly all actives have a fitted effect of over 60% in size. The gist of the method:
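Luminescent ATP content (ATPLite, 10 min at room temperature) served as the read-out after cells had been exposed to compounds for 72 hours at 37 °C. Dosing followed an 11-point concentration series.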

Assay [10] can be described thus: UWB1.289-WTBRCA1 Cancer Cell Toxicity qHTS against the NCATS CANVASS Library (AID 1347354). In outline: as §2
A short description of assay [11]: HEK-293 Cancer Cell Toxicity qHTS against the NCATS CANVASS Library (AID 1347355). Also: series mostly up to about 46 µM; nearly all actives have a fitted effect of over 65% in size. The gist of the method:
as §2

Assay [12] is described as follows: HEK293 18hr Apoptosis Induction qHTS against the NCATS CANVASS Library (AID 1347357). The gist of the method: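 HEK293 cells (500 per well, DMEM with 10% FBS) were treated with natural products, incubated 18 hours at 37 degrees C, then caspase-3/7 activity was read by Caspase-Glo luminescence after 15 min at room temperature.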
Assay [13] in a line: HPAF-II 12hr Apoptosis Induction qHTS against the NCATS CANVASS Library (AID 1347358). The gist of the method: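 500 HPAF-II cells/well; cmpds 11-pt; 12 hr, 37 degrees C/5% CO2; Caspase-Glo 3/7 added, 15 min RT dark; luminescence read. Doxorubicin titration as control.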
Assay [14] in a line: HEK293 24hr Apoptosis Induction qHTS against the NCATS CANVASS Library (AID 1347359). The gist of the method: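 HEK293 cells, 500 per well, exposed to an 11-point compound series for 24 hours at 37 degrees C. Caspase 3/7 activity read by Caspase-Glo luminescence (DEVD substrate) after 15 min at room temperature.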
The nature of assay [15]: HPAF-II 18hr Apoptosis Induction qHTS against the NCATS CANVASS Library (AID 1347360). The gist of the method:
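HPAF-II cells (500/well, DMEM + 10% FBS) were exposed to compounds for 18 hours at 37 degrees C. Caspase-3/7 activity was then read by Caspase-Glo 3/7 luminescence after 15 min at room temperature.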

The nature of assay [16]: HEK293 12hr Apoptosis Induction qHTS against the NCATS CANVASS Library (AID 1347361). The gist of the method: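 Read-out: Caspase-Glo 3/7 luminescence (DEVD substrate), 15 min RT. Preceded by 12 h compound exposure of HEK293, 500 cells/well, 11-pt qHTS titration; doxorubicin titration as control.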
In assay [17] the test system is NAD(P)H diaphorase (Clostridium kluyveri). Nature of the assay: Diaphorse counterscreen qHTS: Assay Interference Panel against the NCATS CANVASS Library (AID 1347362). The gist of the method: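 Clostridium kluyveri diaphorase in PBS + 0.01% Tween-20 preincubated 15 min with compounds. Resazurin and NADH then added for 5 min at room temperature in the dark; resorufin fluorescence read (ex 525, em 598).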
Background: The purpose of a counterscreen is to sort out artefacts and off-target activity.

For assay [18], the target named is Luciferin 4-monooxygenase (Photinus pyralis) (UniProt P08659). Nature of the assay: Firefly luciferase counterscreen qHTS: Assay Interference Panel against the NCATS CANVASS Library (AID 1347363). Also: series mostly up to about 57 µM. In outline:
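Purified P. pyralis luciferase (0.04 ug/mL, 4x reagent) added to Tris-acetate buffer with 0.013 mM D-luciferin, 0.013 mM ATP and 13.3 mM Mg-acetate; compounds preincubated 15 min, then luminescence read after 5 min, RT.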

Assay [19] in a line: KB-8-5-11 Cancer Cell Toxicity qHTS against the NCATS CANVASS Library (AID 1347364). Also: series mostly up to about 46 µM; nearly all actives have a fitted effect of over 75% in size. In outline:
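Plate 500 KB-8-5-11 cells per well in DMEM + 10% FBS, add compounds by pin transfer, incubate 72 hr at 37C. Add CellTiter-Glo, wait 10 minutes at room temperature, read luminescence.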

A short description of assay [20]: KB-3-1 Cancer Cell Toxicity qHTS against the NCATS CANVASS Library (AID 1347366). Also: series mostly up to about 46 µM; nearly all actives have a fitted effect of over 75% in size. In outline:
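KB-3-1 cells (500 cells/well) in DMEM + 10% FBS were treated with compounds for 72 hr at 37C, 5% CO2. Viability was read as CellTiter-Glo luminescence after 10 minutes at room temperature.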

Assay [21] in a line: qHTS for ATAD5 Agonist screened against the NCATS CANVASS Library (AID 1347367).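 Also: luciferase reporter driven by ATAD5 which rises upon DNA damage.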 The gist of the method: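 HEK293T cells stably carrying an ATAD5-controlled luciferase reporter (2000 cells/well) attached for 5 hr, then received compounds in an 11-point series for 16hr at 37C. Luminescence was read after a 30 min room-temperature reagent step.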
Assay [22] is described as follows: G06 Cancer Cell Toxicity qHTS against the NCATS CANVASS Library (AID 1347368). Also: series mostly up to about 46 µM; nearly all actives have a fitted effect of over 60% in size. The gist of the method:
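Dog G06 glioma line, 500 cells/well; cpds pin-transferred, 11-pt; 72 hr, 37C/5% CO2; CellTiterGlo luminescence (ATP) endpoint.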

Records with an inconclusive call do not appear. Active and inactive are the calls of the source. Calls follow the shape of the dose curve; as a rule, active = well fitted curve in the direction sought with a large enough effect; inconclusive = small, poorly fitted or top-dose-only effect, or another doubt; inactive = no such curve, though single readings can be large; an effect the other way counts as inactive or inconclusive.

The values below come from PubChem BioAssay (NCATS).

Chain of Luciferin 4-monooxygenase (Photinus pyralis) (P08659 whole entry, looked up): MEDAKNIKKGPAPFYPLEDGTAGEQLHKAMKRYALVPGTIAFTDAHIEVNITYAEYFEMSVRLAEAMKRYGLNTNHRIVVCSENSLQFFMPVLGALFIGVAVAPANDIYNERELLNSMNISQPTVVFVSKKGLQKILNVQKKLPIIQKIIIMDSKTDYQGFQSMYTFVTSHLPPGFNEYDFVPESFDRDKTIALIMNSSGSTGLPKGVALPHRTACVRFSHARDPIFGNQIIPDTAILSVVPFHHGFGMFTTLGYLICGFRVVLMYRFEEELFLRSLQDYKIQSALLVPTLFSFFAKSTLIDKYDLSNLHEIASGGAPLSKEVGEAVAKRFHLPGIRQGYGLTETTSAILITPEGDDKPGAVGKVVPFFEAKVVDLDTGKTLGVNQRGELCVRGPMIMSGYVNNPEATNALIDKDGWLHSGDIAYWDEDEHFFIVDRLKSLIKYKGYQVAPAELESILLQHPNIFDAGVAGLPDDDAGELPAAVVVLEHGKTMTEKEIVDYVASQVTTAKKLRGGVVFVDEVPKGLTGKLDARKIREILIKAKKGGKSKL

Take `C=C1[C@H]2CC[C@@]3(C=CC(=O)[C@@](C)(CCC(=O)Nc4c(O)ccc(C(=O)O)c4O)C3C2)[C@H]1O` (some centres not stated): the Potency in assay [1] was 44 µM (active). Further, the Potency entry in assay [2], in assay [3], in [4], in [5], in assay [6] and in [7] was “inactive” each time. Also, the Potency entry in [8], in assay [9], in [10], in assay [11], in assay [12] and in assay [13] was “inactive” each time. Further, the Potency entry in assay [14], in [15], in assay [16], in assay [17], in assay [18] and in [19] was “inactive” throughout. Moreover, the Potency result in assay [20], in [21] and in assay [22] was “inactive” throughout.
